# Measured values reported in PubChem BioAssay AID2284348 (EPA ToxCast).
# Inconclusive results are not listed. The source made the active and inactive calls. How the source made its calls: active means hit-call score of the fitted dose curve at least 0.9, where 1 is the maximum; inconclusive means response in the unintended direction; inactive means score below 0.9.
# Tested on: Japanese medaka Peroxisome Proliferator-activated Receptor alpha (PPARa), gene 100304458
# Test: ATG_jmPPARa_EcoTox2: Attagene TRANS-FACTORIAL EcoTox-2 HepG2 Assay for Japanese medaka Peroxisome Proliferator-activated Receptor alpha (PPARa)
# Experimental: ATG_EcoTox2 is a cell-based, multiplexed assay created by modifying the existing Attagene TRANS-FACTORIAL system to include a panel of nuclear receptors from some or all the following species: human (Homo sapiens), african clawed frog (Xenopus laevis), rainbow trout (Oncorhynchus mykiss), japanese medaka (Oryzias latipes), and zebrafish (Danio rerio). The ECOTOX2-FACTORIAL format uses HepG2, a human liver cell line, with measurements taken at 24 hours after chemical dosing in a 24-well plate. ATG_jmPPARa_EcoTox2 is one of 29 assay components calculated in the ATG_EcoTox2 assay. It is designed to make measurements of mRNA induction, a form of inducible reporter, as detected with fluorescence intensity signals by Reverse transcription polymerase chain reaction (RT-PCR) and Capillary electrophoresis technology.The assay endpoint ATG_jmPPARa_EcoTox2 was analyzed in the positive analysis fitting direction relative to DMSO as the negative control and baseline of activity. Using a type of inducible reporter, measures of mRNA for gain-of-signal activity can be used to understand the reporter gene at the transcription factor-level as they relate to the gene PPARa. Furthermore, this assay endpoint can be referred to as a […], because this assay has produced multiple assay endpoints where this one serves a reporter gene function. To generalize the intended target to other relatable targets, this assay endpoint is annotated to the nuclear receptor intended target family, where the subfamily is non-steroidal.
# Human liver HepG2 cells are transiently transfected with multiple reporter transcription units (MRTUs) in 6-well plates using FuGene 6 reagent (Roche; 3 ml FuGene/1 mg DNA). The MRTU constructs are regulated by a cis-regulating element (promoter). Each RTU expresses a GAL4-UAS that regulates the transcription of a nearby target reporter gene sequence. A major difference between the CIS and TRANS system is that in CIS activities of endogenous TFs are measured, whereas the TRANS assay evaluates changes in activities of exogenous, chimeric NR-Gal4 proteins. […] At the end of 24 hour incubation, total RNA was isolated using TriZol reagent (Invitrogen). The isolated RNA is then reverse-transcribed using oligo(dT) primer and Mo-MLV reverse transcriptase (Invitrogen) with DNAse I (Ambion) treatment for 30 min. The one-tenth of the produced cDNA was amplified by PCR using Taq DNA polymerase (Invitrogen) and two reporter sequence-specific primers. The PCR products were fluorescently labeled by primer extension with 6-arboxyfluorescein (6-FAM) 5'-labeled reporter sequence-specific primer (2 min at 95 C, 20 s at 68 C and 10 min at 72 C) and these products were digested with 5U of HpaI (New England Biolabs) for 2h at 37 C. The fragments were purified using Qiaquick PCR columns (Qiagen), analyzed on an ABI 3130xL genetic analyzer (Applied Biosystems) with peak positions identified by using a set of X-rhodamine (ROX)-labeled MapMarker1000 molecular weight standards (BioVentures). The raw capillary electrophoresis data was processed using Attagraph software (Attagene).
Structure (SMILES),outcome,AC50
C[C@]12C=CC(=O)C=C1CC[C@@H]1[C@@H]2C(=O)C[C@@]2(C)[C@H]1CC[C@]2(O)C(=O)CO,inactive,
CC(C)(Oc1ccc(Cl)cc1)C(=O)O,inactive,
CN(CCOc1ccc(CC2SC(=O)NC2=O)cc1)c1ccccn1 (stereo unspecified),inactive,
Cc1nc(-c2ccc(C(F)(F)F)cc2)sc1C(=O)NCc1ccc(OC(C)(C)C(=O)O)cc1,,0.0807 µM (active)
C=C(c1ccc(C(=O)O)cc1)c1cc2c(cc1C)C(C)(C)CCC2(C)C,inactive,
CC(C)(Oc1ccc(C2CC2(Cl)Cl)cc1)C(=O)O (stereo unspecified),,58.5 µM (active)
Cc1cccc(Nc2cc(Cl)nc(SCC(=O)O)n2)c1C,,63.8 µM (active)
CC(C)(Oc1ccc(CCNC(=O)c2ccc(Cl)cc2)cc1)C(=O)O,,45.9 µM (active)
Cc1ccc(C)c(OCCCC(C)(C)C(=O)O)c1,inactive,
CC(C)OC(=O)C(C)(C)Oc1ccc(C(=O)c2ccc(Cl)cc2)cc1,inactive,
C[C@@H]1C[C@H]2[C@@H]3CCC4=CC(=O)C=C[C@]4(C)[C@@]3(F)[C@@H](O)C[C@]2(C)[C@@]1(O)C(=O)COP(=O)(O)O,inactive,
